Assay results from PMC9838217, “Structure of SALL4 zinc finger domain reveals link between AT-rich DNA binding and Okihiro syndrome”.
Residue numbers refer to the chain shown, from its start.

Columns and labels:
Assay in all cases: HT-SELEX; high values mean tight binding
Settings in all cases: protein: recombinant; vector His6-GST; dsDNA, one strand shown
[1] = target: T1, SALL4 ZFC4 R900W (HT-SELEX) (Mus musculus, UniProt Q8BX22 870-940, R900W)
T1 sequence: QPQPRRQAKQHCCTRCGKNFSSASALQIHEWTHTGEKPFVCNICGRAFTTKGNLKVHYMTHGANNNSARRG
How it was run: (§1)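 Residues 870–940 of mouse SALL4, forming zinc finger cluster 4, were expressed recombinantly, purified, and 1 µg was incubated with library DNA (1.5 µg first cycle, 200 ng later) in 100 µl of 10 mM Tris–HCl pH 7.5, 50 mM NaCl, poly(dI-dC) and DTT for 10 min at room temperature. Washed Ni2+ bead-captured complexes were PCR-amplified and reselected for up to 6 cycles in triplicate, and the products were sequenced on MiSeq and scanned for 6-mers. Binding signal is the fold change in each canonical k-mer's read fraction compared with the initial random library.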

[2] = target: T2, SALL4 ZFC4 G921D (HT-SELEX) (Mus musculus, UniProt Q8BX22 870-940, G921D)
T2 sequence: T1 sequence with W31R, G52D
How it was run: as §1

[3] = target: T3, SALL4 ZFC4 WT (HT-SELEX) (Mus musculus, UniProt Q8BX22 870-940)
T3 sequence: T1 sequence with W31R
How it was run: as §1

Row | Sequence | binding signal [1] | binding signal [2] | binding signal [3]
1 | AGCGCC | 0.0655 ± 0.00477 fold-change vs cycle 0 | 0.179 ± 0.0733 fold-change vs cycle 0 | 
2 | CCAGGG | 0.305 ± 0.0286 fold-change vs cycle 0 | 0.408 ± 0.0718 fold-change vs cycle 0 | 
3 | CCGTCC | 0.206 ± 0.0173 fold-change vs cycle 0 | 0.337 ± 0.0624 fold-change vs cycle 0 | 
4 | CGCTCC | 0.165 ± 0.00419 fold-change vs cycle 0 | 0.29 ± 0.0821 fold-change vs cycle 0 | 
5 | CGCACC | 0.132 ± 0.00899 fold-change vs cycle 0 | 0.24 ± 0.0749 fold-change vs cycle 0 | 
6 | CCCAGG | 0.297 ± 0.008 fold-change vs cycle 0 | 0.401 ± 0.05 fold-change vs cycle 0 | 
7 | ATTGTG |  | 1.18 ± 0.0673 fold-change vs cycle 0 | 1.1 ± 0.0622 fold-change vs cycle 0
8 | CCCGCC | 0.0634 ± 0.0031 fold-change vs cycle 0 | 0.164 ± 0.0698 fold-change vs cycle 0 | 
9 | CAGGGG | 0.308 ± 0.0124 fold-change vs cycle 0 | 0.417 ± 0.0612 fold-change vs cycle 0 | 
10 | CCTCGC | 0.171 ± 0.0115 fold-change vs cycle 0 | 0.295 ± 0.0773 fold-change vs cycle 0 | 
11 | GCTTTA |  | 1.11 ± 0.0337 fold-change vs cycle 0 | 0.998 ± 0.0694 fold-change vs cycle 0
12 | CCTGCG | 0.145 ± 0.0224 fold-change vs cycle 0 | 0.246 ± 0.0829 fold-change vs cycle 0 | 
13 | GGGCAA | 0.299 ± 0.00241 fold-change vs cycle 0 | 0.434 ± 0.0775 fold-change vs cycle 0 | 
14 | GTGTTA | 1.37 ± 0.0667 fold-change vs cycle 0 | 1.31 ± 0.0659 fold-change vs cycle 0 | 
15 | AGGCTG | 0.37 ± 0.0148 fold-change vs cycle 0 | 0.493 ± 0.0564 fold-change vs cycle 0 | 
16 | GAGCCA | 0.301 ± 0.00918 fold-change vs cycle 0 | 0.466 ± 0.0659 fold-change vs cycle 0 | 
17 | CATGGC | 0.357 ± 0.0224 fold-change vs cycle 0 | 0.495 ± 0.0505 fold-change vs cycle 0 | 
18 | CAGATA |  | 1.29 ± 0.0843 fold-change vs cycle 0 | 1.33 ± 0.0697 fold-change vs cycle 0
19 | CATCTC |  | 1.01 ± 0.0361 fold-change vs cycle 0 | 0.879 ± 0.041 fold-change vs cycle 0
20 | GGGGAC | 0.299 ± 0.0209 fold-change vs cycle 0 | 0.403 ± 0.0552 fold-change vs cycle 0 | 

Row | Sequence | binding signal [1] | binding signal [2] | binding signal [3]
21 | GCCCCA | 0.158 ± 0.0152 fold-change vs cycle 0 | 0.275 ± 0.0854 fold-change vs cycle 0 | 
22 | CCAGCC | 0.149 ± 0.0151 fold-change vs cycle 0 | 0.273 ± 0.0654 fold-change vs cycle 0 | 
23 | GCCGAC | 0.0865 ± 0.0114 fold-change vs cycle 0 | 0.204 ± 0.0612 fold-change vs cycle 0 | 
24 | CCAATA |  | 1.22 ± 0.0438 fold-change vs cycle 0 | 1.24 ± 0.0729 fold-change vs cycle 0
25 | CCGCCG | 0.0347 ± 0.00309 fold-change vs cycle 0 | 0.117 ± 0.0571 fold-change vs cycle 0 | 
26 | TGCGCA | 0.136 ± 0.00666 fold-change vs cycle 0 | 0.263 ± 0.0848 fold-change vs cycle 0 | 
27 | ACTGAG |  | 1.01 ± 0.0137 fold-change vs cycle 0 | 0.855 ± 0.0344 fold-change vs cycle 0
28 | CCGGCC | 0.0476 ± 0.00257 fold-change vs cycle 0 | 0.135 ± 0.0646 fold-change vs cycle 0 | 
29 | GCGCAA | 0.123 ± 0.00425 fold-change vs cycle 0 | 0.249 ± 0.0828 fold-change vs cycle 0 | 
30 | CGCGCG | 0.0217 ± 0.00502 fold-change vs cycle 0 | 0.0939 ± 0.0507 fold-change vs cycle 0 | 
31 | CGACGC | 0.0904 ± 0.00963 fold-change vs cycle 0 | 0.193 ± 0.0701 fold-change vs cycle 0 | 
32 | GCGAGA | 0.334 ± 0.0226 fold-change vs cycle 0 | 0.472 ± 0.0669 fold-change vs cycle 0 | 
33 | CGAAGC | 0.325 ± 0.00517 fold-change vs cycle 0 | 0.474 ± 0.0622 fold-change vs cycle 0 | 
34 | CCGCAG | 0.123 ± 0.0191 fold-change vs cycle 0 | 0.234 ± 0.0772 fold-change vs cycle 0 | 
35 | GAGGCA | 0.367 ± 0.0203 fold-change vs cycle 0 | 0.505 ± 0.1 fold-change vs cycle 0 | 
36 | ATCCTG |  | 1.02 ± 0.0414 fold-change vs cycle 0 | 0.879 ± 0.0324 fold-change vs cycle 0
37 | CCGGAG | 0.255 ± 0.0305 fold-change vs cycle 0 | 0.352 ± 0.0596 fold-change vs cycle 0 | 
38 | ATTTGG |  | 1.1 ± 0.038 fold-change vs cycle 0 | 1.02 ± 0.0576 fold-change vs cycle 0
39 | CCCGAG | 0.2602 ± 0.00145 fold-change vs cycle 0 | 0.386 ± 0.0692 fold-change vs cycle 0 | 
40 | GACGAC | 0.342 ± 0.0283 fold-change vs cycle 0 | 0.474 ± 0.0702 fold-change vs cycle 0 | 

Row | Sequence | binding signal [1] | binding signal [2] | binding signal [3]
41 | CGCGAA | 0.201 ± 0.0239 fold-change vs cycle 0 | 0.315 ± 0.0749 fold-change vs cycle 0 | 
42 | ATGGGC | 0.3096 ± 0.00283 fold-change vs cycle 0 | 0.446 ± 0.0581 fold-change vs cycle 0 | 
43 | CCCCAC | 0.272 ± 0.0152 fold-change vs cycle 0 | 0.375 ± 0.0668 fold-change vs cycle 0 | 
44 | ACCGGG | 0.239 ± 0.0269 fold-change vs cycle 0 | 0.357 ± 0.0693 fold-change vs cycle 0 | 
45 | AGGCGA | 0.276 ± 0.00793 fold-change vs cycle 0 | 0.438 ± 0.0693 fold-change vs cycle 0 | 
46 | ATGGCC | 0.263 ± 0.0192 fold-change vs cycle 0 | 0.413 ± 0.0521 fold-change vs cycle 0 | 
47 | ATCCGC | 0.279 ± 0.016 fold-change vs cycle 0 | 0.426 ± 0.0842 fold-change vs cycle 0 | 
48 | TGCCCA | 0.29 ± 0.00772 fold-change vs cycle 0 | 0.437 ± 0.0679 fold-change vs cycle 0 | 
49 | CCACGG | 0.219 ± 0.0185 fold-change vs cycle 0 | 0.334 ± 0.0695 fold-change vs cycle 0 | 
50 | CGCCAA | 0.185 ± 0.0197 fold-change vs cycle 0 | 0.316 ± 0.0834 fold-change vs cycle 0 | 
51 | CTGCAC | 0.345 ± 0.044 fold-change vs cycle 0 | 0.47 ± 0.0692 fold-change vs cycle 0 | 
52 | CGGCGA | 0.077 ± 0.0153 fold-change vs cycle 0 | 0.177 ± 0.0705 fold-change vs cycle 0 | 
53 | GTCCGA | 0.371 ± 0.00646 fold-change vs cycle 0 | 0.506 ± 0.055 fold-change vs cycle 0 | 
54 | CGGACA | 0.354 ± 0.00613 fold-change vs cycle 0 | 0.472 ± 0.0628 fold-change vs cycle 0 | 
55 | AGTGCC | 0.287 ± 0.0119 fold-change vs cycle 0 | 0.444 ± 0.0567 fold-change vs cycle 0 | 
56 | ACGCGA | 0.245 ± 0.0174 fold-change vs cycle 0 | 0.365 ± 0.0478 fold-change vs cycle 0 | 
57 | GGGACC | 0.257 ± 0.0113 fold-change vs cycle 0 | 0.386 ± 0.0917 fold-change vs cycle 0 | 
58 | CCGCCA | 0.105 ± 0.00392 fold-change vs cycle 0 | 0.218 ± 0.0543 fold-change vs cycle 0 | 
59 | ACGGCG | 0.0768 ± 0.0155 fold-change vs cycle 0 | 0.177 ± 0.0582 fold-change vs cycle 0 | 
60 | CAAGCC | 0.349 ± 0.0256 fold-change vs cycle 0 | 0.491 ± 0.0577 fold-change vs cycle 0 | 
